This is a sample that favours compounds with a hit; in the whole collection about 2.2% have one here.
Ba/F3 V617F tox: lowers viability of Ba/F3 cells expressing EpoR and JAK2V617F | ATP luminescence | inhibition, % at 5.6 µM | actives 1.1% (n = 220,000) | AID 1446;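 active = inhibition above the campaign mean plus 3 SD over all tested compounds, cut at about 24% in these data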;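 also: cytokine-independent growth of Ba/F3 cells driven by EpoR plus mutant JAK2; 0% = DMSO-treated cells and 100% = JAK inhibitor I control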
aSyn 5UTR inh: 5' untranslated region of α-synuclein, MLPCN primary screen; inhibition, % (tested at 7.5 µM); actives 0.82% (n = 300,000); alpha-synuclein 5'UTR reporter, inhibitor activity; in the data active = inhibition above about 60%;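 also: H4 neuroglioblastoma cells stably carrying SNCA 5'UTR luciferase fusion; 0% = DMSO wells and 100% = positive control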
APP transl inh: APP translation inhibition. actives 0.82% (n = 190,000). AID 1285. SH-SY5Y APP 5'UTR-luciferase reporter, luminescence. inhibition, % at 2 µM;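 active = inhibition above a set limit, derived from the sample mean plus 3 SD, cut at about 45% in these data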
IEC-6 cytotox: kills IEC-6 intestinal cells in KLF5 counter-screen. IEC-6 cytotoxicity, luminescence viability. inhibition, % at 5 µM. actives 0.78% (n = 290,000);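 also: 0% = plate median of test compound wells and 100% = cytotoxic reference compound wells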
KLF5 inh: suppresses KLF5 promoter-driven expression; actives 0.23% (n = 290,000); DLD-1 KLF5 promoter-luciferase reporter, luminescence; inhibition, % at 5 µM;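 active = inhibition above a per-plate limit of that plate's mean compound inhibition plus 3 SD, cut at about 60% in these data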;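 also: 0% = DMSO wells and 100% = LY294002 at 200 µM; higher means less KLF5 promoter-driven luciferase light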
BaF3 parental: parental Ba/F3 viability inhibition as JAK2V617F counter-screen; CellTiter-Glo ATP luminescence; inhibition, % at 5.6 µM; actives 1.1% (n = 220,000); AID 1486;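 active = inhibition above a per-campaign cutoff, the mean inhibition of all tested compounds plus 3 SD, cut at about 27% in these data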;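 also: 0% = DMSO wells and 100% = JAK Inhibitor I control wells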
IEC-6 cytotox cf: confirmation of cytotoxic compounds in rat IEC-6 intestinal epithelial cells | shares compounds with IEC-6 cytotox | IEC-6 rat intestinal epithelial viability, luminescence | inhibition, % at 5 µM | actives 63% (n = 1,900) | AID 1907;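 also: 0% = vehicle and 100% = reference cytotoxic drug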
Active calls of the source: *; / = not tested or not shown. Rule as the data show it, unless noted: active = inhibition above about 22%; inactive = the rest.

SMILES	Ba/F3 V617F tox	aSyn 5UTR inh	APP transl inh	IEC-6 cytotox	KLF5 inh	BaF3 parental	IEC-6 cytotox cf
Cc1cccc(CSc2cccc3cccnc23)c1	6	-103	35	32*	-48	-2	37*
Nc1nc(NCC(=O)O)nc(NC2CCCCC2)c1[N+](=O)[O-]	/	21	/	0	-11	/	/
Cc1nc2nc3c(c(=O)n2[nH]1)CCC3	-1	11	17	-7	-31	7	/
CCCCNC(=O)CSc1nnc(Cc2ccc(Cl)c(Cl)c2)c(=O)[nH]1	/	4	/	0	-8	/	/
COc1cc2ncnc(NCc3ccccc3C)c2cc1OC	-3	-1	-4	25*	23	5	36*
Cc1cc(C(C)(C)C)ccc1OCCCCN1CCCC1	-2	-15	-7	-8	-1	7	/
COc1ccc(OC)c(-c2cc(-c3cccnc3)nc(N)c2C#N)c1	84*	0	/	35*	30	45*	52*
CCN(CC(=O)NCc1ccc(F)cc1)C(=O)/C=C/c1ccc(OC)cc1	/	0	/	3	-26	/	/
O=C(CCN1C(=O)/C(=C/c2cccs2)SC1=S)N1CCCCC1	/	-90	/	19	-29	/	/
CCN1CCS/C1=C/C=C/C1=[N+](CC)CCS1	99*	-19	-14	27*	-28	81*	30*
COc1ccc(OC)c(-c2csc(NC(=O)c3ccc(F)cc3)n2)c1	/	-202	/	34*	19	/	16
COCCN(C(=O)COC(=O)c1ccccc1Cc1ccccc1)c1c(N)n(Cc2ccccc2)c(=O)[nH]c1=O	/	16	/	/	/	/	/
Cc1cc(C)cc(NS(=O)(=O)c2ccc3[nH]cc(C(=O)NCc4ccco4)c(=O)c3c2)c1	64*	31	0	28*	-2	66*	29*
O=C(CSc1nnnn1C1CCCCC1)Nc1ccccc1F	-4	4	-16	11	-2	3	/
COc1ccc(/C=N\NC(=O)c2sccc2C)cc1Cn1nc(C)cc1C	/	-30	/	46*	-17	/	25*
CCOc1ccccc1C1NC(=O)c2ccccc2O1 (configuration not stated)	/	10	/	-2	-5	/	/
CN(Cc1cn(C)nc1-c1ccc(Oc2ccccc2)cc1)CC1COCCO1 (configuration not stated)	98*	2	15	77*	5	102*	3
COc1ccc(N(CC(=O)Nc2cc(Cl)ccc2C)S(=O)(=O)c2c(C)noc2C)cc1	/	78*	/	64*	43	/	44*
O=C(c1cc(NC(=O)C23CC4CC(CC(C4)C2)C3)cc(NC(=O)C23CC4CC(CC(C4)C2)C3)c1)N1CCCCC1	0	55	-5	37*	5	3	30*
CCOC(=O)Cn1c(S(=O)(=O)Cc2cccc(F)c2)nc(-c2ccccc2)c1-c1ccccc1	2	50	5	23*	-28	5	20
O=C(OCc1cccc(Cl)c1)c1cc([N+](=O)[O-])ccc1N1CCOCC1	/	6	/	/	/	/	/
O=C(COc1ccc([N+](=O)[O-])cc1)Nc1ccc(C(=O)NCc2cccnc2)cc1	10	14	-9	30*	-22	1	-6
CCC1=Nc2cc(C(=O)NCC3CCCO3)ccc2Sc2ccc(Br)cc21 (configuration not stated)	-1	-59	17	28*	9	15	31*
Cc1cc(=O)nc2c3ccccc3n(CC(=O)NC(C)c3ccc4c(c3)OCCO4)n12 (configuration not stated)	/	-20	/	2	2	/	/
CCOC(=O)Cc1csc(NC(=O)C(CC(C)C)NC(=O)C2CCCCC2)n1 (configuration not stated)	2	1	-7	1	-28	2	/
SMILES	Ba/F3 V617F tox	aSyn 5UTR inh	APP transl inh	IEC-6 cytotox	KLF5 inh	BaF3 parental	IEC-6 cytotox cf
Nc1nc(-c2ccccc2)cc(N2CCCCC2)n1	70*	55	94*	82*	61	77*	59*
COc1ccc(Nc2nc(N)c(C(=O)c3ccc(OC)cc3)s2)cc1	/	18	/	66*	41	/	50*
FC(F)(F)c1cccc(-c2nc3nc(Cl)c(Cl)nc3[nH]2)c1	4	13	/	31*	-47	3	39*
CCOc1ccc(Cl)cc1S(=O)(=O)n1cnc2ccccc21	0	-3	11	8	-20	6	/
Cc1ccc(NC(=O)C2CCCCC2)c(O)c1	1	-8	-13	2	-23	3	/
CC(=O)NC1CCCc2c1cnn2-c1ccc(C(C)(C)C)cc1 (configuration not stated)	/	-10	/	-1	-32	/	/
CCc1ccc(NC(=O)c2nc(S(=O)(=O)Cc3ccccc3)ncc2Cl)cc1	/	91*	/	88*	15	/	7
CCCCC(=O)NC(c1ccccc1)c1ccc2cccnc2c1O (configuration not stated)	/	68*	/	24*	96*	/	54*
Cc1ccc(S(=O)(=O)Nc2ccccc2N(C)S(=O)(=O)c2ccc(C)cc2)cc1	/	9	/	/	/	/	/
COc1ccc(C(=O)NCc2nnc(SCC(=O)NC3CCCCC3)o2)cc1	/	37	/	-1	-35	/	/
CCC(NC(=O)Nc1nnc(C(F)(F)F)s1)(C(F)(F)F)C(F)(F)F	98*	109*	-2	26*	-9	89*	92*
Cc1cccc(NC(=O)c2ccc(N3C(=O)C4C5C=CC(C6CC56)C4C3=O)cc2)c1 (configuration not stated)	/	38	/	23*	-34	/	12
Nc1nc(Cl)nc2c1ncn2[C@@H]1O[C@H](CO)[C@@H](O)[C@H]1O	0	13	-1	44*	31	3	-6
CCN(CC)c1ccc(/C=N/NC(=O)c2cnccn2)cc1	78*	-85	74*	43*	7	74*	56*
CSc1ccc(CNC(=O)CCn2ccc3cc(S(=O)(=O)N4CCCC4)ccc32)cc1	/	18	/	-3	-9	/	/
CCc1nnc(NC(=O)c2ccncc2)s1	3	-6	8	5	-12	5	/
Cc1ccc(C(=O)c2cc([N+](=O)[O-])ccc2N2CCCCC2)cc1	80*	81*	/	89*	56	76*	65*
Cc1ccc(NC(=O)Cn2c(=O)cnc3ccccc32)cc1S(=O)(=O)N(C)C	5	21	-3	25*	5	4	3
NC(=S)NNc1c(F)c(F)c(F)c(F)c1F	30*	20	18	49*	23	35*	-9
CC(=O)N1CCc2c(sc(NC(=O)c3ccc([N+](=O)[O-])o3)c2C#N)C1	17	-5	62*	61*	-5	32*	63*
O=C(CN(C(=O)c1csnn1)c1ccc(F)cc1)NCc1ccc2c(c1)OCO2	/	2	/	4	-4	/	/
COc1ccc(CN2CCc3ccccc3C2)c(OC)c1	-2	10	/	1	-3	-4	/
O=C(c1cc(Br)ccc1Cl)N1CCN(c2ccccn2)CC1	/	-7	/	1	-39	/	/
CC(Oc1ccc(Br)cc1)C(=O)Nc1nc(-c2ccccn2)cs1 (configuration not stated)	/	45	/	50*	21	/	24*
